The source of these data is the supplement of paper PMC10515830.

What all share (details): 10 µM; exposure time 6 h
Assay [1] has as its system Danio rerio larvae (5 dpf). Put plainly: difference in excitability vs DMSO (percentage points); higher = more excitable than DMSO. In short, it runs like this:
(§1)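 Wild-type zebrafish larvae at 5 dpf were kept in 96-well plates and exposed for 6 h to 100 µL egg water holding library compound at a final concentration of 10 µM. From 3 h into exposure, the plates were held at 28.5 ℃ and photographed every 6 s through a 3-h programme of moving lines and 100 ms, 400Hz tones. Each behaviour was scored by Z-LaP Tracker, a DeepLabCut model, and averaged over 48 larvae per compound. Every value gives the compound mean minus the vehicle control mean, in percentage points.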

The test system of assay [2] is Danio rerio larvae (5 dpf). In words: difference in startle response vs DMSO (percentage points); higher = stronger startle than DMSO. In short, it runs like this:
as §1

Assay [3] has as its system Danio rerio larvae (5 dpf). In words: difference in activity during first hour vs DMSO (percentage points); higher = more activity than DMSO. A digest of the protocol: as §1
The test system of assay [4] is Danio rerio larvae (5 dpf). Put plainly: difference in habituation to acoustic stimuli vs DMSO (percentage points); higher = more habituation than DMSO. A digest of the protocol:
as §1

The test system of assay [5] is Danio rerio larvae (5 dpf). In words: difference in combined optomotor response to red, green and blue moving lines vs DMSO (percentage points); higher = stronger optomotor response than DMSO. A digest of the protocol: as §1

Counter-ions that a name gives are not always drawn.

In assay [1], `CN(C)CCOC(=O)C(c1ccccc1)C1(O)CCCC1` (stereo not given) [Cyclopentolate (hydrochloride)] registered a difference in excitability of -10.4. Besides, in assay [2], the “difference in startle response” value was -4.29. Besides, the “difference in activity during first hour” value in assay [3] is -7.59. For the same compound, the “difference in habituation to acoustic stimuli” value (“difference in habituation” below) in assay [4] is -2.76. Also, in assay [5], the difference is -2.74.

In the case of `Cn1c(=O)cc(N2CCC[C@@H](N)C2)n(Cc2ccccc2C#N)c1=O` [Alogliptin (benzoate salt)], in assay [1], the difference in excitability was found to be 9.09. The “difference in startle response” value in assay [2] was 5.66. Also, the “difference in activity during first hour” value in assay [3] turned out to be 10.7. Further, the “difference in habituation” value in assay [4] was -0.862. The difference in assay [5] was found to be 0.5.

Compound `OC[C@@H](O)[C@@H](O)[C@H](O)[C@H](O)CO` [D-Mannitol] displayed a difference in excitability in assay [1] of 1.16. For the same compound, the “difference in startle response” value in assay [2] is -0.914. Moreover, the “difference in activity during first hour” value in assay [3] stood at 5.26. Also, the “difference in habituation” value in assay [4] worked out at 3.53. Further, the difference in assay [5] turned out to be 4.85.

`CN(Cc1cnc2nc(N)nc(N)c2n1)c1ccc(C(=O)N[C@@H](CCC(=O)O)C(=O)O)cc1` [Methotrexate (hydrate)]: the difference in excitability in assay [1] was determined as 9.03. In assay [2], the “difference in startle response” value turned out to be 7.54. Further, the “difference in activity during first hour” value in assay [3] is -9.02. In addition, the “difference in habituation” value in assay [4] is -0.271. Moreover, in assay [5], the difference worked out at 3.11.

Turning to `CN(C)CCc1c[nH]c2ccc(C[C@H]3COC(=O)N3)cc12` [Zolmitriptan], in assay [1], the difference in excitability is -7.59. Further, the “difference in startle response” value in assay [2] was 9.39. For the same compound, in assay [3], the “difference in activity during first hour” value is -0.487. The “difference in habituation” value in assay [4] is 4.76. Moreover, the difference in assay [5] amounted to 10.3.

For `Brc1c(NC2=NCCN2)ccc2nccnc12` [Brimonidine (tartrate)], the difference in excitability in assay [1] was -0.928. Moreover, in assay [2], the “difference in startle response” value is -0.293. Moreover, the “difference in activity during first hour” value in assay [3] was -14.2. Besides, the “difference in habituation” value in assay [4] was 3.89. Further, in assay [5], the difference came to 10.9.

In assay [1], `CC(=O)OCC(=O)[C@@]1(OC(C)=O)[C@@H](C)C[C@H]2[C@@H]3C[C@H](F)C4=CC(=O)C=C[C@]4(C)[C@@]3(F)[C@@H](O)C[C@@]21C` [Diflorasone Diacetate] showed a difference in excitability of 10.5. For the same compound, the “difference in startle response” value in assay [2] is -5.05. In addition, the “difference in activity during first hour” value in assay [3] is -4.84. Moreover, the “difference in habituation” value in assay [4] is -1.12. Moreover, the difference in assay [5] was -4.79.

With `Nc1ncn([C@@H]2O[C@H](CO)[C@@H](O)[C@H]2O)c(=O)n1` [5-Azacytidine], in assay [1], the difference in excitability came to 6.01. Moreover, in assay [2], the “difference in startle response” value was -4.41. Moreover, the “difference in activity during first hour” value in assay [3] was -3.91. The “difference in habituation” value in assay [4] is -4.6. For the same compound, in assay [5], the difference came out at 0.0811.

In turn, `CC(Oc1c(Cl)cccc1Cl)C1=NCCN1` (stereo not given) [Lofexidine (hydrochloride)] registered a difference in excitability in assay [1] of 5.84. Moreover, the “difference in startle response” value in assay [2] was determined as 4.45. In addition, in assay [3], the “difference in activity during first hour” value was found to be 2.08. For the same compound, in assay [4], the “difference in habituation” value was 0.884. The difference in assay [5] is 10.9.

With `CCCN(CCC)CCc1cccc2c1CC(=O)N2` [Ropinirole (hydrochloride)], the difference in excitability in assay [1] turned out to be 31.3. The “difference in startle response” value in assay [2] was -0.638. For the same compound, in assay [3], the “difference in activity during first hour” value was -13.7. For the same compound, the “difference in habituation” value in assay [4] was -1.82. Besides, the difference in assay [5] is -4.31.

On to `CC(C)Cc1ccc(C(C)C(=O)O)cc1` (racemic) [(±)-Ibuprofen], for which the difference in excitability in assay [1] is 15.5. For the same compound, the “difference in startle response” value in assay [2] was -4.17. In assay [3], the “difference in activity during first hour” value was -2.46. Moreover, the “difference in habituation” value in assay [4] was 3.85. In addition, the difference in assay [5] is 6.34.

With `CCC(C)(C)C(=O)O[C@H]1C[C@@H](C)C=C2C=C[C@H](C)[C@H](CC[C@@H]3C[C@@H](O)CC(=O)O3)[C@H]21` [Simvastatin], the difference in excitability in assay [1] was 6.26. Moreover, the “difference in startle response” value in assay [2] is -2.42. Also, the “difference in activity during first hour” value in assay [3] came to 9.76. For the same compound, the “difference in habituation” value in assay [4] came out at 1.77. Further, the difference in assay [5] amounted to 2.53.

For the compound `NC1=NCC2c3ccccc3Cc3ccccc3N12` (stereo not given) [Epinastine (hydrochloride)], the difference in excitability in assay [1] was found to be 13. Besides, in assay [2], the “difference in startle response” value was -2.41. Besides, the “difference in activity during first hour” value in assay [3] was 14.1. For the same compound, the “difference in habituation” value in assay [4] was determined as 4.49. Also, in assay [5], the difference amounted to 7.56.

Compound `COC1=CC(=O)C[C@@H](C)[C@]12Oc1c(Cl)c(OC)cc(OC)c1C2=O` [Griseofulvin] gave a difference in excitability in assay [1] of 3.76. In assay [2], the “difference in startle response” value came to 5.64. Also, in assay [3], the “difference in activity during first hour” value came out at 19.9. In addition, the “difference in habituation” value in assay [4] worked out at 2.87. Further, the difference in assay [5] turned out to be 8.4.

As for `CC(C)OC(=O)[C@H](C)N[P@](=O)(OC[C@H]1O[C@@H](n2ccc(=O)[nH]c2=O)[C@](C)(F)[C@@H]1O)Oc1ccccc1`, the difference in excitability in assay [1] was -3.58. Further, in assay [2], the “difference in startle response” value is -4.12. Further, the “difference in activity during first hour” value in assay [3] worked out at 10. In assay [4], the “difference in habituation” value was found to be 1.16. In assay [5], the difference came to 6.56.

With `COCCCOc1ccnc(C[S+]([O-])c2nc3ccccc3[nH]2)c1C` (stereo not given) [Rabeprazole (sodium salt)], the difference in excitability in assay [1] came to 2.22. In addition, the “difference in startle response” value in assay [2] was -0.57. The “difference in activity during first hour” value in assay [3] was 7.69. Also, in assay [4], the “difference in habituation” value is -4.65. Moreover, in assay [5], the difference was determined as 15.4.

As to `Fc1ccc([C@@H]2CCNC[C@H]2COc2ccc3c(c2)OCO3)cc1` [Paroxetine (hydrochloride)], the difference in excitability in assay [1] amounted to 11. Besides, the “difference in startle response” value in assay [2] is -3.61. In addition, in assay [3], the “difference in activity during first hour” value is -22.3. Moreover, the “difference in habituation” value in assay [4] was -3.35. The difference in assay [5] was -11.4.

In assay [1], `CCCCCCCCCCCCCCCCCCCCCCO` [Docosanol] had a difference in excitability of 3.23. Further, in assay [2], the “difference in startle response” value is 1.61. The “difference in activity during first hour” value in assay [3] is -0.528. For the same compound, in assay [4], the “difference in habituation” value is -2.06. Moreover, in assay [5], the difference was 0.854.

Consider `CN(C)CCC[C@@]1(c2ccc(F)cc2)OCc2cc(C#N)ccc21` [Escitalopram], for which the difference in excitability in assay [1] is 12.5. Moreover, in assay [2], the “difference in startle response” value was -1.37. Also, in assay [3], the “difference in activity during first hour” value is -18.9. The “difference in habituation” value in assay [4] stood at 1.61. Besides, the difference in assay [5] amounted to 1.8.

For `CC1OC2(CS1)CN1CCC2CC1` (stereo not given) [Cevimeline (hydrochloride)], in assay [1], the difference in excitability is -6.36. Also, the “difference in startle response” value in assay [2] was -3.25. In assay [3], the “difference in activity during first hour” value amounted to 16.4. For the same compound, in assay [4], the “difference in habituation” value was -3.9. Besides, the difference in assay [5] was -1.46.

`CC[C@H](C)C(=O)O[C@H]1C[C@@H](C)C=C2C=C[C@H](C)[C@H](CC[C@@H]3C[C@@H](O)CC(=O)O3)[C@H]21` [Lovastatin] came in with a difference in excitability in assay [1] of 9.79. The “difference in startle response” value in assay [2] was 2.77. Moreover, in assay [3], the “difference in activity during first hour” value was 7.75. Moreover, the “difference in habituation” value in assay [4] was -0.0098. Besides, the difference in assay [5] was 1.09.

For `CC(=O)Nc1nnc(S(N)(=O)=O)s1` [Acetazolamide], in assay [1], the difference in excitability was -5.01. In addition, the “difference in startle response” value in assay [2] was 8.72. In addition, the “difference in activity during first hour” value in assay [3] was determined as 14.2. In addition, in assay [4], the “difference in habituation” value amounted to 6.2. For the same compound, the difference in assay [5] amounted to 3.65.

In assay [1], `CC(C)C(=O)OCC(=O)[C@@]12O[C@H](C3CCCCC3)O[C@@H]1C[C@H]1[C@@H]3CCC4=CC(=O)C=C[C@]4(C)[C@H]3[C@@H](O)C[C@@]12C` [Ciclesonide] came in with a difference in excitability of 9.7. Besides, in assay [2], the “difference in startle response” value is -3.59. Moreover, the “difference in activity during first hour” value in assay [3] was -7.9. In assay [4], the “difference in habituation” value was -5.49. The difference in assay [5] stood at 9.17.

`N#C[C@@H]1C[C@@H]2C[C@@H]2N1C(=O)[C@@H](N)C12CC3CC(CC(O)(C3)C1)C2` [Saxagliptin (hydrochloride)]: the difference in excitability in assay [1] came out at 4.61. For the same compound, the “difference in startle response” value in assay [2] was -1.75. For the same compound, the “difference in activity during first hour” value in assay [3] was 11.5. Further, the “difference in habituation” value in assay [4] was found to be 5.75. Besides, the difference in assay [5] amounted to 2.16.
